Measured values published in PubChem BioAssay AID1076 (NMMLSC, 2008).
Calls of active or inactive are those of the source.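 How the source made its calls: active means cell event count below 40, meaning activity score above 60 where score is 100 minus count; inactive means the rest.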

Assay: LNCaP cell loss by flow event count, confirmation, cytotoxicity control for prostate differentiation activator project, single point (AID 1076);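 further: counts scatter-gated live cells after medium removal discards detached dead cells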
Conditions: flow cytometry event count, 4 d, stronger effect = lower value

Compound | cell event count (at 100 µM) | cell event count (event count, at 10 µM)
Cc1ccc2c(c1)[C@@H]1CN(C)CC[C@@H]1N2C(=O)Nc1cccc(C(F)(F)F)c1 | 13 (inactive) | 122
Cc1cc(OCC(=O)O)c2c3c(c(=O)oc2c1)CCCC3 | 175 (inactive) | 157
C[C@H]1CCC/C=C/C2C[C@H](O)CC2[C@H](O)/C=C/C(=O)O1 (stereo not given in full) | 23 (active) | 26
O=C(COc1ccc2ccccc2c1)N1CCN(C2CCN(Cc3ccccc3)CC2)CC1 | 35 (inactive) | 324
Cc1nc2ccccc2c(=O)n1-c1ccc(F)cc1 | 282 (inactive) | 155
Cc1ccc(Cn2c(C)c3cnn(CC(=O)N4CCC5(CC4)OCCO5)c(=O)c3c2C)cc1 | 66 (inactive) | 202
CCn1c(=O)cc(OCC(=O)N2CCN(Cc3ccc4c(c3)OCO4)CC2)c2ccccc21 | 12 (inactive) | 240
CCn1c(=O)cc(OCC(=O)N2CCC3(CC2)OCCO3)c2ccccc21 | 210 (inactive) | 411
CCOc1ccc(C2SCC(=O)Nc3c2c(=O)[nH]n3C2CCCCCC2)cc1 (stereo not given) | 18 (inactive) | 101
Clc1ccc(COC(Cn2ccnc2)c2ccc(Cl)cc2Cl)cc1 (stereo not given) | 11 (inactive) | 82
